Data on 31 compounds can be found in PubChem BioAssay.

Measured potencies and affinities stand elsewhere. Results filed as inconclusive are left out. Activity calls are given as the source filed them. Unless noted, no rule for the calls is given here.

A short description of one assay: RMG-1 ovarian cancer cell viability loss – cherry-pick, dose response (AID 687029;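 active = signal drop whose fitted half-maximal concentration is at most twice the top valid dose, in every test run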;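 also: cells exposed to compound for 96 hours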). As to conditions: RMG-1 viability, CellTiterGlo ATP luminescence, 96 h; series mostly up to 35 µM.
In the case of `COc1ccc(OCc2cccc(C(=O)Nn3cc([N+](=O)[O-])cn3)c2)cc1`, the call was inactive. In the case of `O=C(NC1=C(NC2CCS(=O)(=O)C2)C(=O)c2ccccc2C1=O)c1ccccc1` (centres undefined), the result was inactive.

`CN(C[C@H]1N[C@@H](CO)[C@@H]1c1ccc(C2=CCCC2)cc1)C(=O)c1cccc(F)c1`: the result was inactive.

As for `Nc1nc(Sc2ccc([N+](=O)[O-])c3nonc23)c2[nH]cnc2n1`, the call was inactive. `Nc1ncnc2c(C3OC(CO)C(O)C3O)c[nH]c12` (centres undefined): the call was inactive.

Regarding `CN(C)CCNC(=O)c1cc2c(s1)-c1ccc(Cl)cc1SC2`, the result was inactive.

Consider `CCCCCN=C(N)N/N=C/c1c[nH]c2ccc(OC)cc12`, for which the result was inactive. Same read-out and setting: in the case of `C(=NNc1ccc2ccccc2n1)c1ccccn1` it was “inactive”.

The next assay is described as follows: IOSE-T80 viability loss, PAX8-independent line – cell-based, cherry-pick, selectivity assay for PAX8 inhibitor project, dose response (AID 687032;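 active = fitted half-maximal concentration for viability loss no higher than twice the top valid dose, in every repeat run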;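 also: cells exposed to compound for 96 h before reading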). To be noted: CellTiterGlo ATP luminescence, 96 h; series mostly up to 35 µM. On the technique in general: In ATP-based viability assays light output follows the ATP content of the culture.
As to `COc1ccccc1CNC(=O)c1ccc2nc3[nH]c4ccccc4c3nc2c1`, the result was inactive. On to `COc1cccc(S(=O)(=O)NCC(=O)Nc2ccc(C(C)(C)C)cc2)c1`, for which the compound was classed as inactive. As to `C[C@@H]1CN([C@@H](C)CO)C(=O)Cc2cc(NS(=O)(=O)c3ccc(Cl)cc3)ccc2O[C@H]1CN(C)Cc1ccc(C(F)(F)F)cc1`, the compound was called inactive. Regarding `Cc1ccc(S(=O)(=O)Nc2ccc3c(c2)C(=O)N([C@@H](C)CO)C[C@@H](C)[C@@H](CN(C)C)OCCCC[C@H](C)O3)cc1`, the compound was classed as inactive. Still for that read-out and setting: in the case of `C[C@@H]1CN([C@@H](C)CO)S(=O)(=O)c2ccc(C#Cc3ccncc3)cc2O[C@@H]1CN(C)C(=O)C1CCCCC1` it was “inactive”. For `CNC[C@H]1Oc2ccc(NC(=O)NC(C)C)cc2CC(=O)N([C@@H](C)CO)C[C@@H]1C`, the call was inactive.

A short description of a further assay: CMV-driven luciferase expression suppression in HEK293 – cell-based, luminescence, dry powder, counter-screen for Pax8 inhibitor project, dose response (AID 743020;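 active = signal-lowering compounds whose fitted half-maximal concentration is at or below twice the top tested dose in every run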;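 also: HEK293 cells stably expressing the CMV luciferase reporter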). To be noted: HEK293 CMV-luciferase reporter, SteadyGlo luminescence, 24 h; series mostly up to 35 µM. For orientation: A counterscreen serves to expose hits that act by an unwanted route or on another target.
Turning to `CCOc1ccc2nc(N/C(N)=N/C(=S)Nc3ccc(C)c(C)c3)nc(C)c2c1`, the compound was called inactive.

Turning to `CCCNC(=O)COc1nc2ccccc2nc1N1CCOCC1`, the result was inactive. With `CC1CN(CC(O)COC(c2ccccc2)c2ccccc2)CC(C)O1` (centres undefined), the compound was classed as inactive. In the case of `C[C@@H]1CN([C@@H](C)CO)C(=O)Cc2cc(NS(=O)(=O)c3ccc(Cl)cc3)ccc2O[C@H]1CN(C)Cc1ccc(C(F)(F)F)cc1`, the call was inactive. Same read-out and setting: the result for `O=C(CCC(=O)c1ccccc1)NCCc1c[nH]c2ccccc12` reads “inactive”. `O=S(=O)(NCC1CCCO1)c1cnc(Cl)c(Br)c1` (centres undefined): the result was inactive. As for `O=C(NCc1ccco1)C1CCCN(S(=O)(=O)c2ccc(Br)cc2)C1` (centres undefined), the result was inactive. As for `Cc1nnc(N/N=C/c2cc(C)n(-c3ccc(F)cc3)c2C)n1N`, the compound was classed as inactive.

As for `CCCCn1c(O)c(N=NC(=O)Cn2c(C(F)(F)F)nc3ccccc32)c2ccccc21`, the result was inactive. With `Cc1ccc(S(=O)(=O)Nc2ccc3c(c2)C(=O)N([C@@H](C)CO)C[C@@H](C)[C@@H](CN(C)C)OCCCC[C@H](C)O3)cc1`, the result was inactive.

With `COc1cccc(CC(=O)Nc2nc3c(s2)C(=O)CC(C)(C)C3)c1`, the compound was classed as inactive. Turning to `COc1cc(OC)cc(C(=O)NCC(=O)OCC(=O)c2cc(C)n(Cc3ccco3)c2C)c1`, the compound was called inactive. As for `CCOc1ccc(-n2c(=S)sc3c(=O)[nH]c(SCC(=O)NCC4CCCO4)nc32)cc1` (centres undefined), the result was inactive. On to `Cc1cc(CN(C)C(=O)c2cc(COc3ccc4ncccc4c3)on2)on1`, for which the result was inactive.

As for `C[C@@H]1CN([C@@H](C)CO)S(=O)(=O)c2ccc(C#Cc3ccncc3)cc2O[C@@H]1CN(C)C(=O)C1CCCCC1`, the outcome was inactive. Same read-out and setting: in the case of `CNC[C@H]1Oc2ccc(NC(=O)NC(C)C)cc2CC(=O)N([C@@H](C)CO)C[C@@H]1C` it was “inactive”; in that of `CNC[C@@H]1Oc2ccc(NC(=O)NC(C)C)cc2CC(=O)N([C@@H](C)CO)C[C@@H]1C`, “inactive”. With `CCSc1cc(N2CCOCC2)nc(-c2ccc(Cl)cc2)n1`, the compound was classed as inactive.

Another assay in a line: general cell-killing toxicity readout – plate reader, dry powder samples, cytotoxicity control for PAX8 inhibitor project, dose response (AID 743021). To be noted: cell line, non-specific cytotoxicity counter-screen; series mostly up to 35 µM.
Take `CCOc1ccc2nc(N/C(N)=N/C(=S)Nc3ccc(C)c(C)c3)nc(C)c2c1`: the result was inactive. Consider `CCCNC(=O)COc1nc2ccccc2nc1N1CCOCC1`, for which the result was inactive. As to `COc1ccccc1CNC(=O)c1ccc2nc3[nH]c4ccccc4c3nc2c1`, the compound was called inactive. The same measure, in the same setting: in the case of `COc1cccc(S(=O)(=O)NCC(=O)Nc2ccc(C(C)(C)C)cc2)c1` it was “inactive”; in that of `CC1CN(CC(O)COC(c2ccccc2)c2ccccc2)CC(C)O1` (centres undefined), “inactive”; in that of `Cc1cc(Nc2ccc3c(c2)OCCO3)c2ccccc2n1`, “inactive”. Regarding `C[C@@H]1CN([C@@H](C)CO)C(=O)Cc2cc(NS(=O)(=O)c3ccc(Cl)cc3)ccc2O[C@H]1CN(C)Cc1ccc(C(F)(F)F)cc1`, the call was inactive.

As to `O=C(CCC(=O)c1ccccc1)NCCc1c[nH]c2ccccc12`, the outcome was inactive. Regarding `O=S(=O)(NCC1CCCO1)c1cnc(Cl)c(Br)c1` (centres undefined), the result was inactive. Turning to `O=C(NCc1ccco1)C1CCCN(S(=O)(=O)c2ccc(Br)cc2)C1` (centres undefined), the compound was classed as inactive.

For `Cc1nnc(N/N=C/c2cc(C)n(-c3ccc(F)cc3)c2C)n1N`, the call was inactive. For the compound `CCCCn1c(O)c(N=NC(=O)Cn2c(C(F)(F)F)nc3ccccc32)c2ccccc21`, the compound was called inactive.

Consider `Cc1ccc(S(=O)(=O)Nc2ccc3c(c2)C(=O)N([C@@H](C)CO)C[C@@H](C)[C@@H](CN(C)C)OCCCC[C@H](C)O3)cc1`, for which the outcome was inactive.

In the case of `COc1ccc2c(COC(=O)CNC(=O)C34CC5CC(CC(C5)C3)C4)cc(=O)oc2c1`, the call was inactive. In the case of `COc1cc(OC)cc(C(=O)NCC(=O)OCC(=O)c2cc(C)n(Cc3ccco3)c2C)c1`, the result was inactive. With `CCOc1ccc(-n2c(=S)sc3c(=O)[nH]c(SCC(=O)NCC4CCCO4)nc32)cc1` (centres undefined), the call was inactive. With `Cc1cc(CN(C)C(=O)c2cc(COc3ccc4ncccc4c3)on2)on1`, the compound was called inactive.

As to `COc1ccc(C(=O)NC(=S)NNC(=O)c2c(-c3ccccc3)noc2C)cc1`, the call was inactive. As to `C[C@@H]1CN([C@@H](C)CO)S(=O)(=O)c2ccc(C#Cc3ccncc3)cc2O[C@@H]1CN(C)C(=O)C1CCCCC1`, the compound was called inactive. The same measure, in the same setting: in the case of `CNC[C@H]1Oc2ccc(NC(=O)NC(C)C)cc2CC(=O)N([C@@H](C)CO)C[C@@H]1C` it was “inactive”; in that of `CNC[C@@H]1Oc2ccc(NC(=O)NC(C)C)cc2CC(=O)N([C@@H](C)CO)C[C@@H]1C`, “inactive”; in that of `CCSc1cc(N2CCOCC2)nc(-c2ccc(Cl)cc2)n1`, “inactive”.
